# Screens: PubChem, National Center for Advancing Translational Sciences (NCATS)
# BRCA1 expr act: qHTS Assay to Identify Small Molecule Activators of BRCA1 Expression; Potency, µM (top dose mostly 46.1 µM), for the others: at the highest dose activation, usual class: activators; hit rate 1.1% among 380,000; MCF7-BRCA1-FFLuc reporter, luminescence, 48 h; response scale: scaled: vehicle 0%, 10 µM genistein 100%; further: nearly all actives have a fitted effect of over 80% in size
#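 MCF7-BRCA1-FFLuc cells, 2000/well in phenol-red-free MEM, attached 2 h then treated 48 h at 37 C. Luciferase luminescence read 15 min after reagent; normalized to genistein maximum activation (10microM) and DMSO, concentration-response fitted.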
# GLP-1R inv ag: qHTS of GLP-1 Receptor Inverse Agonists (Inhibition Mode); Glucagon-like peptide 1 receptor (Homo sapiens), P43220; HEK293 GLP-1R CRE-luciferase, luminescence, 24 h; GLP-1R form is constitutively active; Potency, µM (highest dose often 38.3 µM), inactives show at the top dose activity change, negative = inhibition, actives largely listed as inhibitors; hit rate 1.6% among 410,000; AID 624417, 2012; further: on the % scale 0 is the no-effect control and ±100 the full control effect; nearly all actives have a fitted effect of over 55% in size
# Target sequence (P43220 whole entry, looked up): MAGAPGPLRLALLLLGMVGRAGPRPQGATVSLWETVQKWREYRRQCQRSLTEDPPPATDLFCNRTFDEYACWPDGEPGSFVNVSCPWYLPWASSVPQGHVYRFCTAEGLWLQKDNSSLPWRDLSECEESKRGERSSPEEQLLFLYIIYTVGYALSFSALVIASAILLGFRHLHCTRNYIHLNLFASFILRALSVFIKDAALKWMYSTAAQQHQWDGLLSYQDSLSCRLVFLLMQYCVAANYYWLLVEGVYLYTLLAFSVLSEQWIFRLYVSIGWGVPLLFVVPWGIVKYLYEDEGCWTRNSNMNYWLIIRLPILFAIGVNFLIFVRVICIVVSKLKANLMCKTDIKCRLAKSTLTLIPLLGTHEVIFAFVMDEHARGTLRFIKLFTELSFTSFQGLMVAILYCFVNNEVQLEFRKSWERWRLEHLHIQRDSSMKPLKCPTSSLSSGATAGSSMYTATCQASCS
#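 Cells are plated, allowed 12 hours at 37 deg C, then treated with compounds for 24 hr before luciferase detection reagent is added and luminescence is read after 12 min at room temperature. The HEK293 line carries constitutively active GLP-1R with a cAMP-responsive reporter.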
# GLP1R ag: qHTS of GLP-1 Receptor Agonists; Glucagon-like peptide 1 receptor (Homo sapiens), P43220; HEK293 GLP-1R CRE-luciferase, luminescence, 4-6 h; cells express a hypersensitive GLP-1R form; Potency, µM (highest dose often 45.6 µM), for inactives: at the top dose activation, actives largely listed as activators; hit rate 0.007% among 380,000; AID 624172, 2012; further: % of control where 0% means no effect
# GLP1R cytotox: qHTS of GLP-1 Receptor Inverse Agonists: Cytotox Screen | HEK293 cAMP-luciferase reporter cells, luminescence, 24 h | Potency, µM (doses to about 38.3 µM), without a hit: top-dose activity change, negative = inhibition, most hits filed as inhibitors | hit rate 0.13% among 410,000;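 further: loss of luciferase light is scored as toxicity; on the % scale 0 is the no-effect control and ±100 the full control effect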
#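 MLSMR compounds, 24 hr on cells at 37 deg C/5% CO2; luminescence after luciferase reagent (12 min RT). Inhibition counted as the undesired cytotoxic outcome.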
# * hit, by the source's call; ? = inconclusive; · = not tested or not shown. An excerpt weighted towards active compounds, which were near 2.6% of everything screened. The call rests on the fitted dose curve; in most records, active means well fitted curve in the direction sought with a large enough effect; inconclusive means small, poorly fitted or top-dose-only effect, or another doubt; inactive means no such curve, though single readings can be large; an effect the other way counts as inactive or inconclusive. Potency means the concentration at half of the fitted maximal effect.
SMILES,BRCA1 expr act,GLP-1R inv ag,GLP1R ag,GLP1R cytotox
CCN1CCN(C(=O)CN2C(=O)c3ccccc3S2(=O)=O)CC1,62.6%,-6.4%,-3.7%,0.2%
CC1CCc2c(nc3sc4c(c3c2N)CCCC4)C1 (centres undefined),2.82µM*,5.62µM*,21.6%,?
COc1ccc(C(=O)NC(=S)Nc2ccc(CN3CCCCC3)cc2)cc1Cl,-18.3%,8.91µM*,11.4%,?
Cc1cccc(C)c1OCc1nc2ccccc2c(=O)n1/N=C/c1c[nH]c2ccccc12,-101.0%,2.82µM*,-0.2%,-23.4%
CCN(CC)C(=O)Cn1cc(C(=O)C(=O)N2CCN(c3ccc([N+](=O)[O-])cc3)CC2)c2ccccc21,-31.2%,?,3.3%,?
CCOc1ccc(N(C)c2ccc(/C=C3/SC(=S)NC3=O)cc2)cc1,-0.1%,?,-4.0%,-17.3%
Cc1ccc2oc3c(c(=O)c2c1)C(c1ccc(OCC(N)=O)cc1)N(Cc1ccc2c(c1)OCO2)C3=O (centres undefined),·,10.9%,·,-1.3%
CCOc1ccc2nc(SCc3ccc(OC)cc3)sc2c1,46.9%,?,5.1%,83.7%
COc1ccc(C2=NOC(CNC(N)=S)C2)cc1 (centres undefined),3.16µM*,?,-2.4%,4.5%
CN(Cc1ccccc1)C(=O)CSc1nnc(-c2cccc(Cl)c2)o1,·,10µM*,·,5.5%
CCNc1nc(-c2sc(NC(=O)C(C)(C)C)nc2C)c(-n2cc(-c3ccccc3)nn2)s1,-65.2%,10µM*,-32.9%,?
FC(F)(F)COc1cc(-c2nnc(SCc3ccccc3)n2Cc2ccco2)cc(OCC(F)(F)F)n1,-38.8%,10µM*,13.0%,4.8%
CCOc1ccc(OCC)c(NC(=O)C(NS(=O)(=O)c2ccc(Br)s2)c2ccccc2)c1 (centres undefined),·,5.6%,·,2.0%
CC1=Nc2ccccc2/C1=C/c1nc(-c2ccc(C)s2)oc1O,-24.7%,-6.3%,-0.7%,-12.2%
COc1ccc(-c2cn3cccnc3n2)cc1NC(=O)C1CCCC1,0.8%,-1.0%,-6.7%,-3.5%
Cc1nc2ccccc2c(=O)n1/N=C/c1ccccc1Cl,10µM*,47.3%,15.7%,19.0%
COc1cc(/C=N/NC(=S)NC2CC3CC2C2C=CCC32)ccc1O (centres undefined),-74.0%,?,?,4.47µM*
COc1ccccc1-c1nc(-c2ccccn2)no1,-48.3%,3.55µM*,-23.4%,-0.7%
COc1cc(-c2nnc(SCC(=O)N3CCOCC3)o2)cc(OC)c1OC,-1.2%,58.1%,5.1%,-5.5%
S=C(CSc1ccccc1)Nc1cccc2ccccc12,1.4%,6.31µM*,-1.5%,?
CN(CCCNC(=O)CSc1cc(=O)n(C)c2cc(Cl)ccc12)Cc1ccccc1,-8.5%,7.94µM*,21.2%,-16.2%
O=C(CSc1ncc(-c2ccccc2)[nH]1)Nc1cccc(Br)c1,·,?,·,0.6%
COc1cccc(NC(=S)NC2CC(C)CC(C)(C)C2)c1 (centres undefined),0.0%,8.91µM*,-0.5%,?
Cc1ccc(C(=O)NCc2ccc(F)cc2)s1,71.1%,-8.8%,16.8%,10.1%
Cc1cc(C(=O)COC(=O)c2ccc(Cl)c(S(N)(=O)=O)c2)c(C)n1CC1CCCO1 (centres undefined),11.2µM*,?,-8.5%,-2.3%
SMILES,BRCA1 expr act,GLP-1R inv ag,GLP1R ag,GLP1R cytotox
CC(C)(C)c1ccc(OCCNC(=S)Nc2ccccc2)cc1,-39.9%,10µM*,9.1%,5.62µM*
CC(NC(=O)CN(c1ccc(Cl)cc1Cl)S(=O)(=O)c1ccccc1)c1ccccc1 (centres undefined),·,8.91µM*,·,-4.8%
Cc1cccc(/C(N)=N/OC(=O)C23CC4CC(CC(C4)C2)C3)c1,10µM*,-38.9%,-4.9%,3.8%
CC(C)(C)c1ccc(C(=O)CCC(=O)NCc2ccccc2)cc1,-34.9%,7.94µM*,14.9%,-20.3%
CCc1cccc(C)c1NC(=O)Cn1cc2c(n1)CCCCC2,·,?,·,-4.7%
CN1[C@@H]2CC[C@@H]1CC(OC(=O)[C@H](CO)c1ccccc1)C2 (some centres undefined),·,·,7.3%,·
COc1ccc2c(COC(=O)c3n[nH]c4ccccc34)cc(=O)oc2c1,4.47µM*,0.0%,3.8%,-13.3%
Cc1ccc(Cl)cc1N1CCN(C(=O)C2CCCN(Cc3nc(-c4cccc(Cl)c4)oc3C)C2)CC1 (centres undefined),·,3.98µM*,·,1.7%
CCC(=O)N1CCc2cc(Br)cc(S(=O)(=O)N3CCN(c4cccc(Cl)c4)CC3)c21,0.0%,4.2%,0.2%,-7.3%
COc1cc(OC)cc(-c2noc(-c3csc([C@H]4C[C@H](O)[C@@H](CO)O4)n3)n2)c1,3.16µM*,13.4%,1.1%,3.8%
COc1ccc(C(c2c(O)cc(C)n(Cc3ccco3)c2=O)N2CCN(c3ccccc3)CC2)cc1 (centres undefined),·,?,·,-6.9%
CC(C)C(=O)Nc1ccc(NC(=O)c2ccccn2)cn1,2.51µM*,?,-15.5%,-8.2%
O=[N+]([O-])c1cnc(Sc2ccncn2)c([N+](=O)[O-])c1,-24.0%,-3.9%,-4.4%,?
CCCOC(=O)c1ccc(NC(=O)c2ccc(Br)o2)cc1,78.0%,?,24.0%,2.5%
COCCNc1c(-c2cc3ccc(C)c(C)c3[nH]c2=O)nc2ccccn12,2.24µM*,-2.3%,13.3%,-21.9%
O=c1ccccn1CCOc1ccccc1Cl,12.6µM*,34.6%,2.5%,75.1%
C=C1CC2C3C=C(C)C4=CC(=O)CCC4(C)C3CCC2(C)[C@@]1(OC(C)=O)C(C)=O (some centres undefined),·,·,8.2%,·
COc1ccc2ccccc2c1CN1CCN(C(=O)c2ccco2)CC1,-7.2%,?,7.4%,?
CCOC(=O)C1CCN(Cc2ccc(OCc3ccccc3)cc2)CC1,25.0%,?,1.2%,-9.7%
CC(=O)Nc1ccc2c(c1Br)Cc1ccccc1-2,3.16µM*,?,3.5%,8.4%
Cc1ccc(NC(=S)/C(C#N)=C2/Nc3ccccc3S2)cc1,-84.5%,3.98µM*,-2.5%,?
CC1CCCN(c2ncnc3c2nc2n3CCCCC2)C1 (centres undefined),11.2µM*,4.1%,2.6%,-13.1%
CC[C@H](C)[C@@H](NC(=O)O[C@@H]1C(=O)c2cc(Br)ccc2O[C@H]1c1cccc(OC)c1)C(=O)OC,-32.2%,?,-2.2%,0.7%
Cc1ccccc1-c1nc(Cc2ccccc2)no1,10µM*,-21.6%,-0.7%,-0.5%
O=C(/C=C(\O)c1ccccc1)C(=O)NNC(=O)c1ccccc1,12.6µM*,48.2%,0.2%,-34.4%
SMILES,BRCA1 expr act,GLP-1R inv ag,GLP1R ag,GLP1R cytotox
Cc1ccc(NS(=O)(=O)c2ccc(NC(=O)CN(c3cc([N+](=O)[O-])ccc3C)S(C)(=O)=O)cc2)c(C)c1,-102.9%,2.24µM*,-7.8%,?
C/C(=N\N=C(c1ccccc1)c1ccccc1)c1ccco1,0.0%,?,6.3%,24.8%
Cc1cc(OCCN2CC(C)OC(C)C2)ccc1[N+](=O)[O-] (centres undefined),1.7%,-2.3%,7.0%,-11.0%
Cc1ccccc1NC(=O)CN(c1ccc(Cl)cc1Cl)S(=O)(=O)c1ccccc1,·,?,·,0.4%
CCC(=O)Nc1nc2cc(OC)ccc2s1,?,-3.6%,0.1%,2.3%
Cc1oc(-c2ccccc2)cc1C(=O)Nc1cccc2ccccc12,-29.8%,10µM*,-11.4%,-18.1%
Cc1cc(N2CCC(C)CC2)nc(SCC(=O)c2ccccc2)n1,0.0%,3.16µM*,1.0%,1.5%
Nc1c(C(=O)Nc2ccc3c(c2)OCCO3)nnn1Cc1ccccc1Cl,?,?,4.3%,-2.1%
